Compound activity as filed in PubChem BioAssay.
Hits are enriched below; roughly 1.4% of the tested compounds scored in any of these assays.
uPA generation: qHTS for Inhibitors of Cell Surface uPA Generation; cell surface uPA generation assay, qHTS; Potency, µM (doses to about 38.3 µM), without a hit: at the highest dose activity change, negative = inhibition, usual class: inhibitors; 330,000 tested, 0.31% active; AID 540303, 2011; active = well fitted inhibition curve with a large enough effect; inconclusive = small, poorly fitted or top-dose-only effect; inactive = no such curve, though single readings can be large or run the other way; tested in mouse RAW 264.7 cells; also: potency is read from the fitted curve at half-maximal effect; % is scaled to controls: 0 for no effect and ±100 for the full control effect; nearly all actives have a fitted effect of over 55% in size
BRCA1 expr up: qHTS Assay to Identify Small Molecule Activators of BRCA1 Expression; MCF7-BRCA1-FFLuc reporter, luminescence, 48 h; response scale: scaled: vehicle 0%, 10 µM genistein 100%; Potency, µM (doses to about 46.1 µM), for the others: at the highest dose activation, usual class: activators; 380,000 tested, 1.1% active; also: potency is read from the fitted curve at half-maximal effect; nearly all actives have a fitted effect of over 80% in size
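Activators of BRCA1 expression were detected as increased firefly luciferase luminescence in engineered MCF7 cells after 48 h compound incubation. Signals were scaled to genistein 10 microM as full activation.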
p53 reactivator: qHTS assay for re-activators of p53 using a Luc reporter; AID 504706, 2011; Potency, µM (series often up to 92.2 µM), for inactives: at the top dose activity change, positive = activation, actives largely listed as activators; 320,000 tested, 0.063% active; H1299 p53-A138V BP100-luciferase reporter, luminescence, 24 h; also: potency is read from the fitted curve at half-maximal effect; % of control where 0% means no effect; nearly all actives have a fitted effect of over 45% in size
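p53-null H1299 cells stably carrying temperature-sensitive p53-A138V and a BP100-luciferase reporter were pinned with compounds (4-point, 1:5 series) and held 24 hrs at 37 deg C. Luminescence was read 10 min after detection reagent.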
TCR act: Activators of T cell receptors: qHTS campaign; primary human leukocytes, anti-CD3, IL-2 HTRF, 48 h; Potency, µM (series often up to 9.22 µM), without a hit: at the top dose activation of IL-2 secretion, most hits filed as activators; 330,000 tested, under 10 active; AID 504894, 2011; also: % of control where 0% means no effect
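48 hr co-incubation of compounds, a-CD3 beads and primary human leukocytes; IL-2 quantified homogeneously by HTRF with anti-IL-2 K and d2 conjugates.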
IL-2 act: qHTS of IL-2 Activators; IL-2 activation reporter assay, cell-based qHTS; stimulated with anti-CD3/CD4/CD28 beads; in transgenic mouse T cells; activation, % (series mostly up to about 46 µM); 360,000 tested, 0.065% active; AID 652025, 2013; in the data active = activation above about 50%; inconclusive = mostly about 30% to 49%; also: 0% is about no effect
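Unstimulated transgenic mouse T cells, 750 per well, received compound and, after 60 minutes, anti-CD3/anti-CD4 bead plus anti-CD28 stimulation. EGFP and DsRed were quantified after 18 hours.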
* marks the source's active call; other numbers are inactive results; ? = inconclusive; · = no result shown; [ ] = another dose, or the depositor's remark. Unless noted, calls follow the shape of the dose curve; as a rule, active = well fitted curve in the direction sought with a large enough effect; inconclusive = small, poorly fitted or top-dose-only effect, or another doubt; inactive = no such curve, though single readings can be large; an effect the other way counts as inactive or inconclusive.

SMILES	uPA generation	BRCA1 expr up	p53 reactivator	TCR act	IL-2 act
CN(C)CCNc1nccc(N2CCN(C)CC2)n1	·	-4%	·	·	·
CCC1CSC(=Nc2ccc(C)cc2)N1C(=O)CN1C(=O)NC2(CCCC2)C1=O (centres undefined)	8.9µM*	?	·	1%	-2
CC(=O)Nc1ccc(OCc2ccc3c(c2)OCO3)cc1	0%	2.5µM*	9%	-6%	-3
c1cnc(SCCCOc2ccc3ccccc3c2)nc1	-1%	11µM*	?	0%	5
Cc1cccc(NC(=O)CSc2nc3ccc(NC(=O)COc4ccc(Cl)cc4)cc3s2)c1	·	0%	·	·	·
Cn1c(Nc2ccc(F)cc2)nc2ccccc21	-4%	32%	10%	-1%	-2
CCC(=O)Nc1cccc(C(=O)OCC(=O)c2ccccc2Cl)c1	·	7.9µM*	?	3%	-3
COc1ccc(C2=CC(=O)CC(C)(C)C2)cc1	-1%	81%	17%	0%	-3
Fc1ccc(CSc2ccc(-c3cccs3)nn2)cc1	4%	10µM*	?	-5%[46.1 µM]	5
Cc1nc(N2CCN(C(=O)c3ccco3)CC2)c2c3c(sc2n1)CC(C)CC3 (centres undefined)	2.8µM*	-29%	-5%	-2%	-1
Cc1nc(-c2ccc(C)c(N3CCN(C(=O)Nc4cccc(Cl)c4C)CC3)c2)no1	·	-7%	·	·	·
CC1=C(C(=O)Nc2ccccc2)C(c2ccccn2)n2nc(SCc3ccccc3Cl)nc2N1 (centres undefined)	·	12%	·	·	·
O=C(Nc1ccc(F)c(Cl)c1)N1CCCC1	6%	25%	-2%	1%	-4
O=C(Nc1ccc2oc(-c3ccccc3)nc2c1)c1cccnc1	0%	2.8µM*	8%	2%	0
O=c1c(Br)c(N2CCOCC2)cnn1-c1ccccc1	-4%	13µM*	17%	-8%	0
COc1ccc(NC(=O)c2cccs2)c([N+](=O)[O-])c1	-11%	5.6µM*	7%	0%	0
O=C(Cn1cnc2ccccc2c1=O)c1ccc(Cl)cc1	9%	8.9µM*	4%	3%	3
Cc1csc2nc(-c3ccc(NS(=O)(=O)c4cc(F)ccc4F)cc3)cn12	·	3%	·	·	·
Cc1cc(C)cc(OCCn2nnc3ccccc32)c1	-9%	11µM*	·	0%	0
CCn1cc2nc(SCC(=O)Nc3cc(OC)cc(OC)c3)n(Cc3ccc(Cl)cc3)c(=O)c2n1	·	-34%	·	·	·
COc1ccc(-c2csc3ncnc(N4CCN(c5cccc(Cl)c5)CC4)c23)cc1	11µM*	-79%	-14%	2%	-4
O=C(NNC(=O)c1ccccc1Cl)c1ccc2c(c1)OCCO2	?	7.1µM*	?	3%	2
CC(=O)c1cccc(NC(=O)c2sc3nc4n(c(=O)c3c2C)CCCCC4)c1	-2%	10%	-3%	-7%	1
COc1ccccc1C(=O)Nc1ccc(N2CCN(S(C)(=O)=O)CC2)cc1	-1%	11µM*	6%	·	-2
O=C(CCCc1ccccc1)N1CCN(C2CCCCC2)CC1	-20%	5µM*	·	·	1
SMILES	uPA generation	BRCA1 expr up	p53 reactivator	TCR act	IL-2 act
COc1ccc2cc3cc(C(=O)NCCCN4CCC(C)CC4)oc3nc2c1	?	11µM*	5%	0%	-4
COc1cccc(NC(=O)Cn2c(=O)n(-c3cccc(OC)c3)c(=O)c3sc4ccccc4c32)c1	·	-11%	·	·	·
COc1ccc(CNc2nc3ccccc3n2C)c(OC)c1	1%	?	5%	6%	1
Cc1ccc2cc(C#N)c(NCCNC(=S)NCCCN(C)C)nc2c1C	10µM*	-41%	1%	0%	-3
CC(=O)N=C1SC2CS(=O)(=O)CC2N1c1ccc(-c2nc3ccc(C)cc3s2)cc1 (centres undefined)	·	·	?	-7%[46.1 µM]	·
COc1ccc(C2NC(=O)N(C)C3=C2C(=O)N(c2cccc(C(=O)O)c2)C3)cc1 (centres undefined)	·	47%	·	·	·
CN1C(=O)/C(=C\C=C2/CCCN2C)N(C)C1=S	1%	63%	0%	·	1
Nc1cc(=O)[nH]c2c1CCC2	·	2%	·	·	·
CC(=O)Nc1nc(C)c(-c2csc(Nc3cccc(C(C)=O)c3)n2)s1	11µM*	-57%	?	3%	0
CN1CC(=O)N2C(c3cccc([N+](=O)[O-])c3)c3[nH]c4ccccc4c3C[C@H]2C1=O (some centres undefined)	0.4µM*	-6%	-4%	0%	0
Cc1ccc2c(c1)C(=O)C(=O)N2Cc1ccc(Br)cc1	4.5µM*	-44%	-4%	-3%	0
Cc1ccc(Cl)cc1N1CCN(C(=O)CCCn2c(=O)[nH]c3ccc(Br)cc3c2=O)CC1	·	-53%	·	·	·
COc1ccccc1C(=O)Nc1ccnn1C1CCN(Cc2cn(C)c3ccccc23)CC1	10µM*	-41%	16%	4%	0
O=C(CSC1=Nc2ccccc2N=C(c2ccc(F)cc2)C1)Nc1cccc(C(F)(F)F)c1	·	-63%	·	·	·
COc1ccc(C(CC(=O)NCc2ccccc2Cl)N2Cc3ccccc3C2=O)cc1OC (centres undefined)	·	-12%	·	·	·
CCc1ccc(-n2c(=O)c3sc4ccccc4c3n(Cc3cccc(F)c3)c2=O)cc1	·	16%	·	·	·
COc1ccc(CC(=O)Nc2c(C(=O)Nc3ccc(F)cc3)oc3ccccc23)cc1OC	·	36%	·	·	·
Clc1ccc(OCCSc2ncccn2)cc1	1%	11µM*	?	1%	-4
COc1cc(SC)ccc1C(=O)Nc1ccc(C)cc1C	-4%	7.9µM*	?	-3%[46.1 µM]	0
Cc1cccc(-c2nnc(-c3cccc(NC(=O)Cc4cccs4)c3)o2)c1	1%	13µM*	3%	-1%	-1
CCC(C(=O)Nc1cc(OC)ccc1OC)n1c(C)c2cnn(-c3ccccc3)c(=O)c2c1C (centres undefined)	·	0%	·	·	·
O=C(NNc1nc2ccccc2s1)C1CC1	-20%	25%	9%	3%	2
O=C(N/N=C/c1c[nH]c2ccccc12)c1cccc(O)c1	-21%	13µM*	11%	1%	3
Cc1ccc(/C=C/c2onc(C)c2S(=O)(=O)N2CCC(C(=O)Nc3cccc(C#N)c3)CC2)cc1	·	-5%	·	·	·
O=[N+]([O-])c1cccc(-c2ccc(C(=S)N3CCOCC3)o2)c1	-6%	4.5µM*	?	0%	-3
SMILES	uPA generation	BRCA1 expr up	p53 reactivator	TCR act	IL-2 act
CS(=O)(=O)c1sc(C#N)c2c1C(=O)CC(c1ccccc1)C2 (centres undefined)	8.9µM*	-91%	-13%	3%	-4
COC(=O)[C@@H](NC(=O)Nc1ccc(C(C)=O)cc1)C(C)C	·	1%	2%	0%	0
CC(C)CCNC(=O)c1ccc2c(c1)ncn2C1CCCC1	4%	7.1µM*	24%	-4%	0
Cc1ccc(NC(=O)C(=O)NCCc2c[nH]c3ccccc23)cc1C	1%	0%	3%	-2%	1
CCN1C(=O)c2ccccc2S(=O)(=O)c2ccc(C(=O)NCc3ccccc3Cl)cc21	·	-30%	·	·	·
COc1cc(NC(=O)c2c(OC)cccc2OC)ccc1NC(=O)c1cc2ccccc2o1	16%	11µM*	28%	0%	-4
Nn1c(SCc2ccccc2F)nnc1-c1cccnc1	-24%	8.9µM*	20%	8%	4
COc1cccc(/C=N/NC(=O)c2cccc(N3CCCC3=O)c2)c1	-5%	8.9µM*	?	0%	0
